Measured values taken from PubChem BioAssay (Tox21).
The source made the active and inactive calls. Unless noted, calls come from the whole dose curve; as a rule, active = well fitted curve in the direction sought with a large enough effect in the repeat runs; inconclusive = weak or mixed curves; inactive = no such curve, though single readings can be large; an effect the other way counts as inactive or inconclusive. Positions of bridges follow the written chain, without caps; N, C: chain ends. Non-standard residues stand in square brackets, D forms with d. Residues, ends and D or L forms follow the SMILES beside them. *: point of attachment. X2 = CC[C@H](C)CCCCC(=O)*; Dab = NCC[C@H](N)C(=O)O

Tests used:
[1] = qHTS assay to identify small molecule antagonists of the thyroid receptor (TR) signaling pathway - cell viability counter screen (AID 743064); note: nearly all actives have a fitted effect of over 50% in size; note: potency is the fitted concentration of half-maximal effect
Summary of the method: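 Same-well viability check: GH3.TRE-Luc cells stimulated with 1 nM T3 alongside test compound for 23.5 h, followed by CellTiter-Fluor fluorescence.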

[2] = qHTS assay to identify small molecule antagonists of the thyroid receptor (TR) signaling pathway (AID 743065); note: nearly all actives have a fitted effect of over 55% in size; note: potency is the fitted concentration of half-maximal effect
Summary of the method: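 Antagonism measured as loss of luciferase signal in GH3 cells stably carrying a TRE-luciferase reporter, co-treated with compound and T3 (1 nM final) for 23.5 h at 37 C. Viability was read in the same well by CellTiter-Fluor.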

[3] = test system: thyroid hormone receptor (rat, GH3 cells); assay: qHTS assay to identify small molecule agonists of the thyroid receptor (TR) signaling pathway (AID 743066; calls by dose curve)
[4] = biological target: Estrogen receptor (Homo sapiens) (UniProt P03372); assay: qHTS assay to identify small molecule antagonists of the estrogen receptor alpha (ER-alpha) signaling pathway (AID 743069; active = well fitted curve in the direction sought with a large enough effect in the signal ratio in the repeat runs, not every such curve was filed as active; inconclusive = weak or mixed curves, or effect the other way; inactive = no such curve, though single readings can be large or run the other way; the % refers to the signal ratio; note: potency is the fitted concentration of half-maximal effect)
Chain of Estrogen receptor (Homo sapiens) (P03372 whole entry, looked up): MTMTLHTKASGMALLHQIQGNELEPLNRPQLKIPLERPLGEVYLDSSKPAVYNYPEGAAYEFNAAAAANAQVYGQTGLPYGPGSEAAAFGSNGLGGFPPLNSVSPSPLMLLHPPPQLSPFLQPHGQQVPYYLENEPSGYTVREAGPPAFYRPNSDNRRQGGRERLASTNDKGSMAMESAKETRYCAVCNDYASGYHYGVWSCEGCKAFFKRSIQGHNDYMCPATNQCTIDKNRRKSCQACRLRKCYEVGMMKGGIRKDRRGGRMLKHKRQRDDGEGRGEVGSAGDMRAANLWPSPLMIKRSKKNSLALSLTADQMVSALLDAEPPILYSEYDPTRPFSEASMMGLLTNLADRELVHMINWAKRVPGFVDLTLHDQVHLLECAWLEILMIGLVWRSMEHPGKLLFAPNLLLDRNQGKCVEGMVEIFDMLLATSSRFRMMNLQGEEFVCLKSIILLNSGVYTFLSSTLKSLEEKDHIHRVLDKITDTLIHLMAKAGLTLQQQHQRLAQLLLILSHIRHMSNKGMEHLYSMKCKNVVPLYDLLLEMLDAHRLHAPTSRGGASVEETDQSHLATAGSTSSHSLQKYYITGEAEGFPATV
Summary of the method: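 Antagonist mode: compounds in DMSO were co-added with 17beta-estradiol to ER-alpha-bla HEK293 cells (2% charcoal-stripped serum) and left 18 h at 37C. Reporter inhibition was measured as FRET fluorescence after 2 h LiveBLAzer substrate at room temperature.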

[5] = qHTS assay to identify small molecule antagonists of the estrogen receptor alpha (ER-alpha) signaling pathway - cell viability counter screen (AID 743074; calls by dose curve;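 note: HEK293 cells carrying ER-alpha-UAS-bla reporter stimulated with 17beta-estradiol; nearly all actives have a fitted effect of over 45% in size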)
[6] = biological target: Estrogen receptor (Homo sapiens) (UniProt P03372); assay: qHTS assay to identify small molecule agonists of the estrogen receptor alpha (ER-alpha) signaling pathway (AID 743075; calls by dose curve;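 note: HEK293 GripTite cells with ER-alpha and UAS-driven beta-lactamase reporter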)
[7] = biological target: Estrogen receptor (Homo sapiens) (UniProt P03372); assay: qHTS assay to identify small molecule agonists of the estrogen receptor alpha (ER-alpha) signaling pathway using the BG1 cell line (AID 743079); settings: BG1Luc4E2 cells, ERE-luciferase agonist, 22 h; activation: at 70.3 µM (top of the series); note: nearly all actives have a fitted effect of over 20% in size
[8] = biological target: Aromatase (Homo sapiens) (UniProt P11511); assay: qHTS assay to identify aromatase inhibitors (AID 743083); note: nearly all actives have a fitted effect of over 55% in size; note: potency is the fitted concentration of half-maximal effect
Chain of Aromatase (Homo sapiens) (P11511 whole entry, looked up): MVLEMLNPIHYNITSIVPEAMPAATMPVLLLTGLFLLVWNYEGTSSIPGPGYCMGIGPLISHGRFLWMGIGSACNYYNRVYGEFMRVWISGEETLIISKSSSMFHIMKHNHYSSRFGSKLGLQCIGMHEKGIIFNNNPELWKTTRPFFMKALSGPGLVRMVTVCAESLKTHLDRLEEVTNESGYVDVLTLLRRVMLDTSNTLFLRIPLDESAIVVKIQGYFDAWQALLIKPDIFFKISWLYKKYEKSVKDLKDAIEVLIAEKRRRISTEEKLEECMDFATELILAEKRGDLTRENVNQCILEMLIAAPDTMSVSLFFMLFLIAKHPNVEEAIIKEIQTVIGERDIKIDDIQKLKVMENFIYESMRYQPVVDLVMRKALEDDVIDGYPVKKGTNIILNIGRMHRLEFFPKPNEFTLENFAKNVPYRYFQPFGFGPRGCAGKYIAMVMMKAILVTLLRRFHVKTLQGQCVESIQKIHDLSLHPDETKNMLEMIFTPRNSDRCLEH

[9] = qHTS assay to identify aromatase inhibitors - cell viability counter screen (AID 743084);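 note: cells stimulated with testosterone during compound exposure; nearly all actives have a fitted effect of over 55% in size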; note: potency is the fitted concentration of half-maximal effect
[10] = biological target: Aryl hydrocarbon receptor (Homo sapiens) (UniProt P35869); assay: qHTS assay to identify small molecule that activate the aryl hydrocarbon receptor (AhR) signaling pathway (AID 743085);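 note: HG2L7.5c1 human HepG2 liver cells with stably integrated DRE-driven firefly reporter; nearly all actives have a fitted effect of over 15% in size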
Chain of Aryl hydrocarbon receptor (Homo sapiens) (P35869 whole entry, looked up): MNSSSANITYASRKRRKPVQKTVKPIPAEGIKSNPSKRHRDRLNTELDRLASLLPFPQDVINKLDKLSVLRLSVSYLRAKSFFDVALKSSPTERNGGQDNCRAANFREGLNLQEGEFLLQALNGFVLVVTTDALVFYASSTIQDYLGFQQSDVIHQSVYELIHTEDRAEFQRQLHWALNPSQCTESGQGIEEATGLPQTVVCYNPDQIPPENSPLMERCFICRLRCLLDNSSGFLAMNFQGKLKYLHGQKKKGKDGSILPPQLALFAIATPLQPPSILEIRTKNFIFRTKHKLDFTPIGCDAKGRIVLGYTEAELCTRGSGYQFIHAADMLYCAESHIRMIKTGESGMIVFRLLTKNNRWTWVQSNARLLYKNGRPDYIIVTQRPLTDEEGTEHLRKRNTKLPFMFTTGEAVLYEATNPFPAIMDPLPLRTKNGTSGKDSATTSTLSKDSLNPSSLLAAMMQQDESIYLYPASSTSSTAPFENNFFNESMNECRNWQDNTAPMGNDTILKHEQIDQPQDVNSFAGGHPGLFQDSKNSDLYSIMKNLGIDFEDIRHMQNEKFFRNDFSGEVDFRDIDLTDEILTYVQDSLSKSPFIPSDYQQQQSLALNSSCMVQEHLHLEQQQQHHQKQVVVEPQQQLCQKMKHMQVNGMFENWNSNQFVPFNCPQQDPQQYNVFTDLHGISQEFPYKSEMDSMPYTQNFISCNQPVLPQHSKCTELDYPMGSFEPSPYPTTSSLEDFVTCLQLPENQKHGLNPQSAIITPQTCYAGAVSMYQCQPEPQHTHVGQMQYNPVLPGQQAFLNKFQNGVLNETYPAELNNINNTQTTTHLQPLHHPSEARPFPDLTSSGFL
Summary of the method: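 Reporter assay in engineered HepG2 line HG2L7.5c1, whose plasmid carries twenty dioxin responsive elements upstream of firefly luciferase. Treatment lasted 24 h at 37C; ONE-Glo luminescence gauged induction.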

[11] = qHTS assay to identify small molecule that activate the aryl hydrocarbon receptor (AhR) signaling pathway - cell viability counter screen (AID 743086); note: nearly all actives have a fitted effect of over 45% in size; note: potency is the fitted concentration of half-maximal effect
Summary of the method: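 Cytotoxicity counter screen: CellTiter-Fluor signal (30 min, 37 C) in 4000 HepG2 cells/well carrying the DRE-luciferase reporter, following 24 h compound exposure at 37 C.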

[12] = biological target: Peroxisome proliferator-activated receptor gamma (Homo sapiens) (UniProt P37231); assay: qHTS assay to identify small molecule agonists of the peroxisome proliferator-activated receptor gamma (PPARg) signaling pathway (AID 743094; active = well fitted activation curve with a large enough effect in the signal ratio in the repeat runs, not every such curve was filed as active; inconclusive = weak or mixed curves, or effect the other way; inactive = no such curve, though single readings can be large or run the other way; the % refers to the signal ratio)
Chain of Peroxisome proliferator-activated receptor gamma (Homo sapiens) (P37231 whole entry, looked up): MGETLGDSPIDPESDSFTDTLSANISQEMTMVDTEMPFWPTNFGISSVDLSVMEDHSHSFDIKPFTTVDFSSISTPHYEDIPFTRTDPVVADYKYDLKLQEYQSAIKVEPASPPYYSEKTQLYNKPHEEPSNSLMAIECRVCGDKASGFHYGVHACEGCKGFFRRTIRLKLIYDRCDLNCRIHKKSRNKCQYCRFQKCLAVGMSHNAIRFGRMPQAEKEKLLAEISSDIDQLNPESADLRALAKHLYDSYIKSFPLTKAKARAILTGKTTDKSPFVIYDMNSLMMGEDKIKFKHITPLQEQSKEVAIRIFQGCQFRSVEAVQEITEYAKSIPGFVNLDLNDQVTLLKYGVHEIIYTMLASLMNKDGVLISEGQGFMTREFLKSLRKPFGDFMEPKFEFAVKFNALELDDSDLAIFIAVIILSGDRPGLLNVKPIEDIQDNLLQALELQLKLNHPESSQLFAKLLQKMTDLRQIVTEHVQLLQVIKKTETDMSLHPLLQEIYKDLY
Summary of the method: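 Cells from the PPARg UAS-bla HEK293H line are plated and incubated 5 h at 37C. Compounds in DMSO are pinned in and left 17 h at 37C. LiveBLAzer B/G substrate is then added for 1 h at room temperature before fluorescence is measured.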

[13] = qHTS assay to identify small molecule phospholipidosis (PLD) inducers (AID 1259344; active = well fitted curve in the direction sought with a large enough effect; inconclusive = small, poorly fitted or top-dose-only effect, or another doubt; inactive = no such curve, though single readings can be large; an effect the other way counts as inactive or inconclusive)
Summary of the method: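 Phospholipid accumulation was scored by imaging: fixed, Hoechst-counterstained HepG2 cells stained with LipidTOX Red after 24 h compound exposure at 37 C. Read-outs were pit count and pit intensity per well or per cell, with amiodarone and DMSO controls.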

[14] = qHTS assay to identify small molecule antagonists of the estrogen receptor alpha (ER-alpha) signaling pathway using the BG1 cell line (AID 743080; calls by dose curve;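 note: BG1 cells stimulated with 17beta-estradiol alongside compound; nearly all actives have a fitted effect of over 25% in size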; note: potency is the fitted concentration of half-maximal effect)
Summary of the method: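 Endogenous full-length ER-alpha in BG1-Luc-4E2 cells drives a stably integrated 4×ERE luciferase gene; compounds were tested against 17beta-estradiol over 21.5 h, with luminescence and multiplexed viability fluorescence recorded.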

[15] = qHTS assay to identify small molecule antagonists of the estrogen receptor alpha (ER-alpha) signaling pathway using the BG1 cell line - cell viability counter screen (AID 743081);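 note: compound given together with 17beta-estradiol as the ER stimulus; nearly all actives have a fitted effect of over 45% in size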
[16] = biological target: Nuclear receptor subfamily 1 group I member 2 (Homo sapiens) (UniProt O75469); assay: Human pregnane X receptor (PXR) activation by small molecules, qHTS assay (AID 1346985); note: nearly all actives have a fitted effect of over 40% in size; note: potency is the fitted concentration of half-maximal effect
Summary of the method: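 DPX-2 cells (HepG2 co-transfected with a PXR response element and a CYP3A4-promoter luciferase construct) were seeded at 2,000 per well, rested 5 hr at 37C, then exposed to DMSO-dissolved compounds for 24 hr. Activation was read as luciferase luminescence.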
% is set by controls: 0 for no effect and ±100 for the full control effect.

CCOC(=O)Cc1cccc(-c2cc(CCCCCCc3ccc(O[C@H]4O[C@H](COC(C)=O)[C@@H](OC(C)=O)[C@H](OC(C)=O)[C@@H]4OC(C)=O)c(-c4cccc(CC(=O)OCC)c4)c3)ccc2O[C@H]2O[C@H](COC(C)=O)[C@@H](OC(C)=O)[C@H](OC(C)=O)[C@@H]2OC(C)=O)c1
inactive: Potency [1] | Potency [2] | Potency [3] | Potency [4] | Potency [5] | Potency [6] | Potency [7] | Potency [8] | Potency [9] | Potency [10] | Potency [11] | Potency [12] | Potency [13]

CC(=O)O[C@H]1C[C@@H]2CC[C@@H]3[C@H](CC[C@@]4(C)[C@H]3C[C@H](N3CC[N+](C)(C)CC3)[C@@H]4OC(C)=O)[C@@]2(C)C[C@@H]1N1CC[N+](C)(C)CC1
inactive: Potency [1] | Potency [2] | Potency [3] | Potency [4] | Potency [5] | Potency [6] | Potency [7] | Potency [14] | Potency [15] | Potency [8] | Potency [9] | Potency [11] | Potency [12] | Potency [13]

CC(C)CN(C[C@@H](O)[C@H](Cc1ccccc1)NC(=O)O[C@H]1CO[C@H]2OCC[C@H]21)S(=O)(=O)c1ccc(N)cc1
inactive: Potency [1] | Potency [2] | Potency [3] | Potency [4] | Potency [5] | Potency [6] | Potency [7] | Potency [14] | Potency [15] | Potency [8] | Potency [9] | Potency [10] | Potency [11] | Potency [13]

CCC(=O)NS(=O)(=O)c1ccc(-c2c(-c3ccccc3)noc2C)cc1
inactive: Potency [1] | Potency [2] | Potency [3] | Potency [4] | Potency [5] | Potency [6] | Potency [7] | Potency [14] | Potency [8] | Potency [9] | Potency [10] | Potency [11] | Potency [13]

CC(C)CN(C[C@@H](O)[C@H](Cc1ccccc1)NC(=O)O[C@@H]1CCOC1)S(=O)(=O)c1ccc(N)cc1
inactive: Potency [4] | Potency [5] | Potency [6] | Potency [15] | Potency [8] | Potency [9] | Potency [10] | Potency [11] | Potency [12] | Potency [13]
active: Potency [16] 2.82 µM

C[C@@H]1C/C=C/C=C/C=C/C=C/[C@H](O[C@@H]2O[C@H](C)[C@@H](O)[C@H](N)[C@@H]2O)C[C@@H]2O[C@](O)(C[C@@H](O)C[C@H]3O[C@@H]3/C=C/C(=O)O1)C[C@H](O)[C@H]2C(=O)O
inactive: Potency [1] | Potency [2] | Potency [3] | Potency [4] | Potency [5] | Potency [6] | Potency [7] | Potency [14] | Potency [15] | Potency [8] | Potency [9] | Potency [10] | Potency [11] | Potency [12] | Potency [13]

CC[C@H](CC[C@@H](C)[C@H]1CC[C@H]2[C@@H]3CC=C4C[C@@H](O)CC[C@]4(C)[C@H]3CC[C@]12C)C(C)C
inactive: Potency [1] | Potency [2] | Potency [3] | Potency [4] | Potency [5] | Potency [6] | Potency [7] | Potency [14] | Potency [15] | Potency [8] | Potency [9] | Potency [10] | Potency [11] | Potency [12] | Potency [13]

Cc1nnc(C(C)C)n1C1C[C@H]2CC[C@@H](C1)N2CC[C@H](NC(=O)C1CCC(F)(F)CC1)c1ccccc1 (some centres undefined)
inactive: Potency [1] | Potency [2] | Potency [3] | Potency [4] | Potency [5] | Potency [6] | Potency [7] | Potency [14] | Potency [8] | Potency [9] | Potency [11] | Potency [12] | PLD induction [13] -2.27% [at 7.66 µM]

Clc1cc(Cl)c(OCC#CI)cc1Cl
inactive: Potency [4] | Potency [5] | Potency [6] | Potency [15] | Potency [10] | Potency [13] | Potency [16]
active: Potency [1] 7.5 µM | Potency [2] 6.68 µM | Potency [14] 33.5 µM | Potency [8] 16.8 µM | Potency [9] 21.1 µM | Potency [11] 26.6 µM

OC[C@H]1O[C@@H](n2cnc3c2NC=NC[C@H]3O)C[C@@H]1O
inactive: Potency [1] | Potency [2] | Potency [3] | Potency [4] | Potency [5] | Potency [6] | Potency [7] | Potency [14] | Potency [15] | Potency [8] | Potency [9] | Potency [10] | Potency [11] | Potency [12] | Potency [13]

CC1(C)S[C@@H]2[C@H](NC(=O)[C@H](N)c3ccccc3)C(=O)N2[C@H]1C(=O)OCOC(=O)[C@@H]1N2C(=O)C[C@H]2S(=O)(=O)C1(C)C
inactive: Potency [1] | Potency [2] | Potency [3] | Potency [5] | Potency [6] | Potency [7] | Potency [14] | Potency [15] | Potency [8] | Potency [9] | Potency [10] | Potency [11] | Potency [13]
active: Potency [4] 13.4 µM [inconclusive]

CC[C@H](C)CCCCC(=O)N[C@@H](CCN)C(=O)N[C@H](C(=O)N[C@@H](CCN)C(=O)N[C@H]1CCNC(=O)[C@H]([C@@H](C)O)NC(=O)[C@H](CCN)NC(=O)[C@H](CCN)NC(=O)[C@H](CC(C)C)NC(=O)[C@@H](CC(C)C)NC(=O)[C@H](CCN)NC1=O)[C@@H](C)O (X2-[Dab]T[Dab][Dab][Dab][dL]L[Dab][Dab]T; lactam 4-C)
inactive: Potency [1] | Potency [2] | Potency [3] | Potency [4] | Potency [5] | Potency [6] | Potency [7] | Potency [14] | Potency [15] | Potency [8] | Potency [9] | Potency [10] | Potency [11] | Potency [12] | Potency [13]

CCC(C)(C)OC(=O)N[C@@H](Cc1c[nH]c2ccccc12)C(=O)N[C@@H](CCSC)C(=O)N[C@@H](CC(=O)O)C(=O)N[C@@H](Cc1ccccc1)C(N)=O
inactive: Potency [1] | Potency [2] | Potency [3] | Potency [4] | Potency [5] | Potency [6] | Potency [7] | Potency [14] | Potency [8] | Potency [9] | Potency [10] | Potency [11] | Potency [12] | Potency [13]

CC(CCc1ccc(O)cc1)NCC(O)c1ccc(O)cc1 (centres undefined)
inactive: Potency [2] | Potency [3] | Potency [5] | Potency [15] | Potency [8] | Potency [10] | Potency [11] | Potency [12] | Potency [13] | Potency [16]
